Assay outcomes deposited in PubChem BioAssay by National Center for Advancing Translational Sciences (NCATS).
This is a sample that favours compounds with a hit; in the whole collection about 13% have one here.
FMDV inh: antivirals against foot and mouth disease virus. FMDV antiviral cell-based qHTS. Potency, µM (doses to about 57.9 µM), for the others: top-dose activity change, negative = inhibition, actives largely listed as inhibitors. hit rate 1.2% among 410,000; calls by dose curve; tested in HEK293T cells; note: read-out not given here; potency is the fitted concentration of half-maximal effect; % is set by controls: 0 for no effect and ±100 for the full control effect; nearly all actives have a fitted effect of over 45% in size
Shiga inhibitor: blocks Shiga toxin action in Vero cells. Vero cells, Shiga toxin protein synthesis inhibition reporter. inhibition, % at 38.7 µM. hit rate 9.2% among 290,000; in the data active = inhibition mostly above about 28%, no sharp cut-off; inactive = mostly below about 43%; note: 0% is about no effect
Marburg entry inh: inhibitors of Marburg virus binding or cell entry. Marburg virus pseudotyped entry inhibition, cell reporter. hit rate 1.8% among 300,000. Potency, µM (top dose mostly 37.8 µM), for inactives: at the highest dose activity change, negative = inhibition, most hits filed as inhibitors; calls by dose curve; tested in HEK293 cells; note: potency is the fitted concentration of half-maximal effect; % is set by controls: 0 for no effect and ±100 for the full control effect
HCV inhibitor: blocks hepatitis C virus | Huh7.5.1 HCVcc-Cre infection, luciferase reporter, 44 h | Potency, µM (highest dose often 41.8 µM), without a hit: at the top dose activity change, negative = inhibition, usual class: inhibitors | hit rate 3.4% among 340,000; active = well fitted inhibition curve with a large enough effect; inconclusive = small, poorly fitted or top-dose-only effect, or another doubt; inactive = no such curve, though single readings can be large or run the other way; note: potency is the fitted concentration of half-maximal effect; % is set by controls: 0 for no effect and ±100 for the full control effect
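1,000 cells/well; 4 h culture; + compound; + HCVcc-Cre (~0.5 moi); 44 h; luciferase substrate, RT 15 min; read 15 sec.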
CHX counter: counter-screen hit for Shiga toxin inhibitors, cycloheximide; cell reporter, cycloheximide protein synthesis inhibition counterscreen; max response, %; hit rate 12% among 300,000; AID 2314; in the data active = max response mostly above about 13%, no sharp cut-off; inactive = mostly below about 14%; note: read at 38.3 µM for the half of the compounds with a filed dose; 0% is about no effect
Lassa entry inh: inhibitors of Lassa virus binding or cell entry; Lassa virus pseudotype entry inhibition, cell reporter; Potency, µM (series often up to 37.9 µM), without a hit: top-dose activity change, negative = inhibition, hits mostly inhibitors; hit rate 1.2% among 300,000; AID 540256; calls by dose curve; tested in HEK293 cells; note: potency is the fitted concentration of half-maximal effect; % is set by controls: 0 for no effect and ±100 for the full control effect; nearly all actives have a fitted effect of over 50% in size
* = called active by the depositor; ! = a repeat was not active; [ ] = another dose, or the depositor's remark.

What do the screens show for `CCOCCc1nnc(NC(=O)c2cc(OC)c(OC)c(OC)c2)s1`?
FMDV inh: 3.5%; Shiga inhibitor: -6.8; Marburg entry inh: 2.8%; HCV inhibitor: -4.8%; CHX counter: -2.5; Lassa entry inh: 14.3%

Results for C[C@H]1COC(=O)[C@@H](Cc2ccc(F)cc2)C/C=C\C[C@@H](CC(=O)NCCO)C(=O)N1 ?
FMDV inh: -19.1%; HCV inhibitor: 3.55µM*

Results for O=C(CN1CCCCCC1)Nc1ccc(Br)cn1 ?
FMDV inh: 8.7%; Shiga inhibitor: 25.7; HCV inhibitor: -13.1%; CHX counter: 14.9*

Results for Cc1cc(C)c(S(=O)(=O)/N=C2\C=C(NS(=O)(=O)c3ccccc3)C(=O)c3ccccc32)c(C)c1 ?
FMDV inh: 48.7%; Shiga inhibitor: -1.6; Marburg entry inh: inconclusive; HCV inhibitor: 8.8%; CHX counter: -1.5; Lassa entry inh: 22.6%[46.1 µM]

Results for CC(=Nc1ccc(C)cc1)c1sc2ccccc2c1O ?
Shiga inhibitor: 91.7*; Marburg entry inh: inconclusive; HCV inhibitor: 12.6µM*; CHX counter: 35.2*; Lassa entry inh: inconclusive

Results for COC(=O)CN1C(=O)[C@H]2[C@@H](c3ccc(C)o3)N3C(=O)CN(CC4CC4)C(=O)[C@@]3(Cc3ccccc3)[C@H]2C1=O ?
FMDV inh: -6.3%; Shiga inhibitor: -3.6; HCV inhibitor: -10.4%; CHX counter: -1.9

What do the screens show for `O=C(NCc1ccc(Cl)cc1)C1CCN(S(=O)(=O)c2ccc(N3CCCC3=O)cc2)CC1`?
FMDV inh: inconclusive; Shiga inhibitor: 17.1; HCV inhibitor: 11.2µM*; CHX counter: 3.1

How did O=C(CCCc1ccccc1)Nc1ccc(S(=O)(=O)N2CCOCC2)cc1 do in these assays?
FMDV inh: -9.5%; Shiga inhibitor: 1.2; Marburg entry inh: -8.0%[46.1 µM]; HCV inhibitor: -8.1%; CHX counter: 7.6; Lassa entry inh: -16.3%

What do the screens show for `Cc1ccccc1OCC(=O)Nc1cccc(C(=O)O)c1`?
FMDV inh: 3.98µM*; Shiga inhibitor: 22.0; Marburg entry inh: inconclusive; HCV inhibitor: 0.9%; CHX counter: 25.7*; Lassa entry inh: 0.891µM*

What do the screens show for `O=C1COc2cccnc2N1`?
FMDV inh: 3.2%; Shiga inhibitor: -9.8; Marburg entry inh: 2.9%; HCV inhibitor: 12.7%; CHX counter: -2.4; Lassa entry inh: 22.4%

How did O=c1c2ccccc2nc(COc2ccccc2)n1/N=C/c1cn[nH]c1-c1ccccc1 do in these assays?
FMDV inh: -2.9%; Shiga inhibitor: 43.9*; Marburg entry inh: inconclusive; HCV inhibitor: inconclusive; CHX counter: 1.1; Lassa entry inh: inconclusive

What do the screens show for `Cc1ccc(NC(=O)c2cc([N+](=O)[O-])ccc2N2CCOCC2)cc1S(=O)(=O)N1CCOCC1`?
FMDV inh: -17.4%; Shiga inhibitor: 9.7; Marburg entry inh: inconclusive; CHX counter: -2.9; Lassa entry inh: -15.5%

Results for CCCCCCN1C[C@@H](n2cc(-c3ccc(F)cc3)nn2)[C@H](O)C[C@@H]1c1ccccc1 ?
FMDV inh: -9.9%

What do the screens show for `Cn1c(SCC(=O)c2ccccc2)nnc1-c1ccccn1`?
FMDV inh: 0.0%; Shiga inhibitor: 113.0*; Marburg entry inh: inconclusive; HCV inhibitor: 0.7%; CHX counter: 53.4*; Lassa entry inh: inconclusive

Results for COc1cccc(NS(=O)(=O)c2csc(C(N)=O)c2)c1 ?
FMDV inh: 23.7%; Shiga inhibitor: -18.8; HCV inhibitor: -28.8%; CHX counter: -1.9

What do the screens show for `COc1ccccc1C(=O)N=C1SC2CS(=O)(=O)CC2N1c1ccccc1` (configuration not stated)?
FMDV inh: 8.8%; Shiga inhibitor: 22.4; Marburg entry inh: 0.4%[46.1 µM]; HCV inhibitor: 12.3%; CHX counter: 9.8*

How did Cc1ccc(CN(Cc2ccco2)C(=O)COc2ccc(C)c(C)c2)cc1 do in these assays?
FMDV inh: -11.9%; Marburg entry inh: inconclusive; Lassa entry inh: inconclusive

How did COc1ccc(NS(=O)(=O)c2ccc(NC(=O)C3CCCO3)cc2)cc1 (configuration not stated) do in these assays?
FMDV inh: -11.3%; Shiga inhibitor: -5.7; Marburg entry inh: inconclusive; HCV inhibitor: -26.0%; CHX counter: -1.6; Lassa entry inh: inconclusive

What do the screens show for `CCn1c2ccccc2c2cc(NC(=O)CNCc3ccccc3OC)ccc21`?
FMDV inh: -5.3%; Shiga inhibitor: -8.4; Marburg entry inh: 5.62µM*; HCV inhibitor: inconclusive; CHX counter: -3.9; Lassa entry inh: inconclusive

How did O=C(Nc1ccc(Cl)c(Cl)c1)C1=Cc2ccccc2OC1 do in these assays?
FMDV inh: 21.0%; Shiga inhibitor: 65.8*; Marburg entry inh: inconclusive; HCV inhibitor: inconclusive; CHX counter: 42.8*; Lassa entry inh: inconclusive

What do the screens show for `COc1ccccc1CCNS(=O)(=O)CCNC(=O)c1ccccc1`?
FMDV inh: -4.7%; Marburg entry inh: 1.3%; HCV inhibitor: 8.0%; Lassa entry inh: 2.8%

What do the screens show for `COCCN(C(=O)COC(=O)/C=C/c1ccco1)c1c(N)n(Cc2ccccc2)c(=O)[nH]c1=O`?
FMDV inh: -18.9%; Shiga inhibitor: 8.6; Marburg entry inh: -0.4%; HCV inhibitor: 1.0%; CHX counter: 6.0; Lassa entry inh: -5.3%

What do the screens show for `O=C(c1noc2c1CCc1ccccc1-2)N1CCCc2ccccc21`?
FMDV inh: 13.1%; Shiga inhibitor: 18.9; Marburg entry inh: inconclusive; HCV inhibitor: inconclusive; CHX counter: 20.6*; Lassa entry inh: 3.4%

What do the screens show for `CCCNc1nc2c(c(=O)[nH]c(=O)n2C)n1CCC(C)C`?
FMDV inh: -16.5%; Shiga inhibitor: 24.7; Marburg entry inh: 13.9%; HCV inhibitor: 7.0%; CHX counter: 0.5; Lassa entry inh: -0.4%

Results for CCOc1ccccc1NC(=O)C1CCN(S(=O)(=O)c2ccc3c(c2)CC(C)N3C(C)=O)CC1 (configuration not stated) ?
FMDV inh: -19.9%; Lassa entry inh: 23.2%[46.1 µM]

What do the screens show for `Cc1ccc(C(=O)CSc2nnc(-c3ccco3)o2)o1`?
FMDV inh: 64.5%; Shiga inhibitor: 55.6*; Marburg entry inh: -0.6%; HCV inhibitor: -0.4%; CHX counter: 39.6*; Lassa entry inh: inconclusive

How did CCOc1cccc2sc(N(CCN(C)C)C(=O)c3cc4ccccc4cc3OC)nc12 do in these assays?
FMDV inh: -13.4%; Shiga inhibitor: -17.7; HCV inhibitor: 14.1µM*; CHX counter: -6.4

Results for COc1ccc(N2CCN(C(=O)C3Cc4ccccc4CN3C(=O)c3ccccc3)CC2)cc1 (configuration not stated) ?
FMDV inh: 41.6%; Shiga inhibitor: 70.9*; Marburg entry inh: 6.6%[46.1 µM]; HCV inhibitor: -11.0%; CHX counter: 60.8*; Lassa entry inh: 16.5%

Results for Oc1ccc(-c2csc(-c3cccnc3)n2)cc1O ?
FMDV inh: 25.9%; Shiga inhibitor: 61.1*; Marburg entry inh: inconclusive; HCV inhibitor: -17.3%; CHX counter: 54.3*; Lassa entry inh: inconclusive

Results for CCOc1ccc(CCN2C(=S)N([C@@H](CC(C)C)CN3CCC[C@@H]3CN3C(=S)NC[C@@H]3CC(C)C)C[C@@H]2Cc2ccc(O)cc2)cc1 ?
FMDV inh: -21.5%
